The text below walks through data of PubChem BioAssay (Tox21).

A short description of experiment [1]: qHTS assay to identify small molecule agonists of the vitamin D receptor (VDR) signaling pathway - cell viability counter screen (AID 743224). Also: series mostly up to about 63 µM; nearly all actives have a fitted effect of over 50% in size. The procedure, abridged: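 Counter screen run in the same wells as the VDR-bla reporter assay: CellTiter-Glo luminescence, 30 min at room temperature, after 16 h compound treatment at 37C of cells pre-plated for 4 h.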
In general terms: In qHTS, concentration-response curves come from the screen itself.

Experiment [2] is described as follows: qHTS assay to identify small molecule antagonists of the vitamin D receptor (VDR) signaling pathway - cell viability counter screen (AID 743225). Also: nearly all actives have a fitted effect of over 50% in size. In short, it runs like this: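 Cytotoxicity toward the VDR-bla HEK 293T line was scored by ATP-based CellTiter-Glo luminescence, read in the wells already used for the beta-lactamase readout after 16 h compound treatment under 3 nM 1-alpha,25-dihydroxyvitamin D3 stimulation.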

Experiment [3] can be described thus: qHTS assay to identify small molecule agonists of the NFkB signaling pathway (AID 1159509; active = well fitted curve in the direction sought with a large enough effect in the signal ratio in the repeat runs, not every such curve was filed as active; the % refers to the signal ratio; also: series mostly up to about 61 µM). The procedure, abridged: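 Pathway activation was measured in ME-180 cells stably expressing beta-lactamase under NF-kB response element control. Substrate cleavage was read as the 460/530 nm emission shift after 5 hr compound incubation.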
Experiment [4] can be described thus: qHTS assay to identify small molecule agonists of the endoplasmic reticulum stress response signaling pathway - cell viability counter screen (AID 1159517; calls by dose curve; also: nearly all actives have a fitted effect of over 50% in size; also: potency is read from the fitted curve at half-maximal effect). The procedure, abridged:
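Cpd-treated ESRE-bla HeLa (5 hr, 37 C) → LiveBLAzer 2 hr RT → CellTiter-Glo 30 min RT → luminescence.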

Experiment [5] can be described thus: qHTS assay to identify small molecule antagonists of the retinoid-related orphan receptor gamma (ROR-gamma) signaling pathway - cell viability counter screen (AID 1159520). Also: nearly all actives have a fitted effect of over 50% in size. Also: potency is read from the fitted curve at half-maximal effect. The procedure, abridged:
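Tet-on ROR gamma CHO cells (1,000/well) were plated 4 hr, given compounds in DMSO for 2 hr at 37 C, then induced with 1 uM final doxycycline for 16 hr. Viability was read as ATP by CellTiter-Glo luminescence after 30 min.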

Experiment [6] concerns the target Nuclear receptor ROR-gamma (Homo sapiens) (UniProt P51449). Briefly: qHTS assay to identify small molecule antagonists of the retinoid-related orphan receptor gamma (ROR-gamma) signaling pathway (AID 1159521; also: nearly all actives have a fitted effect of over 50% in size; also: potency is read from the fitted curve at half-maximal effect). The procedure, abridged: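 Readout: ONE-Glo luciferase luminescence, 30 min at room temperature. System: Tet-on RORγ CHO, RORE-LUC. Sequence: compound 2 h, doxycycline 1 uM final, 16 h at 37 C.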

Experiment [7] is described as follows: qHTS assay to identify small molecule agonists of the AP-1 signaling pathway - cell viability counter screen (AID 1159525; calls by dose curve; also: nearly all actives have a fitted effect of over 55% in size). In short, it runs like this:
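Each titration point was normalised to DMSO and tetra n-octyl ammonium bromide controls. The read was Cell Titer Glo luminescence after 30 min at RT, following 5 h compound exposure of ME-180 AP-1-bla cells at 37 °C.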

The nature of experiment [8]: qHTS assay to identify small molecule agonists of the RXR signaling pathway - cell viability counter screen (AID 1159529). Also: nearly all actives have a fitted effect of over 50% in size. Also: potency is read from the fitted curve at half-maximal effect. In short, it runs like this:
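Tox21 10K compounds were tested for cytotoxicity against GeneBLAzer RXR-alpha HEK 293T cells grown in 2% charcoal-stripped FBS. Exposure lasted 16 hr at 37 C, 5% CO2; viability read by CellTiter-Glo luminescence.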

A short description of experiment [9]: qHTS assay to identify small molecule antagonists of the retinoid acid receptor (RAR) signaling pathway - cell viability counter screen (AID 1159551). Also: nearly all actives have a fitted effect of over 35% in size. Also: potency is read from the fitted curve at half-maximal effect. In short, it runs like this:
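Cytotoxicity counter screen: ATP content quantified by CellTiter-Glo luminescence in C3RL4 cells treated 6 hr at 37 C with compound and retinol (1 uM final). Cells plated at 1,000/well and cultured overnight before dosing.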

The nature of experiment [10]: qHTS assay to identify small molecule agonists of the endoplasmic reticulum stress response signaling pathway (AID 1159516; active = well fitted activation curve with a large enough effect in the signal ratio in the repeat runs, not every such curve was filed as active; the % refers to the signal ratio). The procedure, abridged:
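Ratiometric FRET readout (405 nm excitation; 460 and 530 nm emission) of a beta-lactamase gene driven by the ER stress response element, after 2 hr substrate loading. HeLa ESRE-bla cells were seeded overnight and treated with compounds for only 5 hr at 37 C.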

Experiment [11] is described as follows: qHTS assay to identify small molecule agonists of the AP-1 signaling pathway (AID 1159526; calls by dose curve).
The nature of experiment [12]: qHTS assay to identify small molecule agonists of the retinoic acid receptor (RAR) signaling pathway (AID 1159553). Also: potency is read from the fitted curve at half-maximal effect. In short, it runs like this: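 Luminescence was measured 30 min after luciferase reagent addition at room temperature. Before that, C3RL4 reporter cells (1,000 per well, plated overnight) were treated with compound for 6 hr at 37 C and 5% CO2.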
A short description of experiment [13]: qHTS assay to identify small molecule agonists of the NFkB signaling pathway - cell viability counter screen (AID 1159515; calls by dose curve; also: series mostly up to about 61 µM; nearly all actives have a fitted effect of over 55% in size). In short, it runs like this:
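Read by CellTiter-Glo luminescence (30 min, room temperature) in the wells also used for the beta-lactamase FRET read. ME-180 NFkB-bla cells at 2,000 per well were plated overnight, then exposed to compound for 5 hr at 37 C.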

The target of experiment [14] is Retinoic acid receptor RXR-alpha (Homo sapiens) (UniProt P19793). Briefly: qHTS assay to identify small molecule agonists of the RXR signaling pathway (AID 1159527; calls by dose curve; also: nearly all actives have a fitted effect of over 35% in size; also: potency is read from the fitted curve at half-maximal effect). The procedure, abridged: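 Reporter activation is measured as beta-lactamase activity via FRET substrate cleavage (emission 460/530 nm) in HEK 293T cells expressing an RXR-alpha-driven bla construct, following 16 hr compound exposure at 37 C.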

The nature of experiment [15]: qHTS assay to identify small molecule antagonists of the retinoic acid receptor (RAR) signaling pathway (AID 1159552; also: nearly all actives have a fitted effect of over 50% in size; also: potency is read from the fitted curve at half-maximal effect). In short, it runs like this: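 Overnight-plated C3RL4 reporter cells get compound, then retinol to 1 uM final; plates sit 6 hr at 37 C, 5% CO2. A luciferase reagent is added and light output recorded after 30 min at room temperature.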
A short description of experiment [16]: qHTS assay to identify small molecule antagonists of the estrogen related receptor (ERR) signaling pathway - cell viability counter screen (AID 1224818). Also: series mostly up to about 46 µM. The procedure, abridged: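 Cytotoxicity counter screen: fluorescence from CellTiter-Fluor, added after 17.5 h compound exposure at 37 C and read 30 min later. ERR cell line seeded at 2,000 cells/well, preincubated 6 h before dosing.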

Experiment [17] in a line: qHTS assay to identify small molecule agonists of the estrogen related receptor (ERR) signaling pathway (AID 1224820). The procedure, abridged: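 An ERR cell line provided by NTP was seeded at 2,000 cells per well and allowed to settle for 6 h before compounds in DMSO were added. After 18 h at 37 C, luciferase activity was measured by One-Glo luminescence.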
Experiment [18] concerns estrogen-related receptor alpha (ERRalpha) with PGC-1alpha coactivator, human. Briefly: qHTS assay to identify small molecule antagonists of the estrogen related receptor signaling pathway with the pleiotropic PPARgamma coactivator (PGC) (AID 1224821; calls by dose curve). In short, it runs like this:
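A PGC/ERR cell line supplied by NTP is seeded, allowed 6 h at 37 C, and treated with test compounds in DMSO for 18 h. Signal is then measured as luciferase luminescence using One-Glo.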

Experiment [19] can be described thus: qHTS assay to identify small molecule antagonists of the estrogen related receptor signaling pathway with the pleiotropic PPARgamma coactivator (PGC) cell viability counter screen (AID 1224822; also: series mostly up to about 46 µM). The procedure, abridged:
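Viability counter-screen read by fluorescence intensity after 30 min with CellTiter-Fluor at 37 C; PGC/ERR reporter cells were exposed to compounds for 17.5 h at 37 C following a 6 h preincubation.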

A short description of experiment [20]: qHTS assay to identify small molecule antagonists of the estrogen related receptor (ERR) signaling pathway (AID 1224819). The procedure, abridged: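 LOPAC library screened for antagonism as reduced One-Glo luminescence in ERR reporter cells (2,000/well). Compounds were added after 6 h pre-incubation and left 18 h at 37C; reading followed a 30 min room-temperature reagent step.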

Values joined by “and” are separate entries in the source; they are usually repeats but may differ in a detail not shown here. Equal entries are not always repeated. Results filed as inconclusive are left out. Some structures have more than one record in an assay (separate samples or runs), and their calls can disagree. Active and inactive are the calls of the source. Unless noted, calls follow the shape of the dose curve; as a rule, active = well fitted curve in the direction sought with a large enough effect in the repeat runs; inconclusive = weak or mixed curves; inactive = no such curve, though single readings can be large; an effect the other way counts as inactive or inconclusive.

Chain of Retinoic acid receptor RXR-alpha (Homo sapiens) (P19793 whole entry, looked up): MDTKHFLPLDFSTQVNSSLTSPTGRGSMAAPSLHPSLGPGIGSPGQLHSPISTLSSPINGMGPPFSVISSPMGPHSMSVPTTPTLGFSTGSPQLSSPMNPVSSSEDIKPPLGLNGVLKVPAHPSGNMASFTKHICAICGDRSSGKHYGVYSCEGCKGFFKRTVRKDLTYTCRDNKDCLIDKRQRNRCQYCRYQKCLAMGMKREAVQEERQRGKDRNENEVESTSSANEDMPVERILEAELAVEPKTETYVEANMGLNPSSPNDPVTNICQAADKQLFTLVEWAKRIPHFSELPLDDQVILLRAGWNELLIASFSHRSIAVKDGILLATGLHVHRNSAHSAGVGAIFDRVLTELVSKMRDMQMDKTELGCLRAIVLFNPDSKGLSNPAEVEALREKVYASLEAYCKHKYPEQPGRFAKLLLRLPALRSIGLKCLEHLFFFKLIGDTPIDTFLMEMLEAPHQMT

Take `O=C(CBr)Nc1ccc(Cl)cc1C(=O)c1ccccc1F`: the Potency result in experiment [1], in experiment [2], in [5], in experiment [6], in [7] and in experiment [8] was “inactive” each time. Also, in experiment [9], the Potency result was “inactive”. Besides, in experiment [3], the call was inactive. Also, the Potency in experiment [4] was 23.9 µM (active).

For `CO/N=C(/C(=O)OC)c1ccccc1COc1ccccc1C`, the outcome in experiment [3], in experiment [10] and in [11] was inactive. In addition, the Potency in experiment [6] was 2.73 µM (active). The Potency result in experiment [7] and in experiment [12] was “inactive” in each case.

Consider `CCn1cc[n+](C)c1`, for which the Potency entry in experiment [1], in [2], in experiment [13], in [7], in experiment [8] and in experiment [9] was “inactive” throughout. Besides, the outcome in experiment [10] and in experiment [11] was inactive. For the same compound, the Potency entry in experiment [14] is “inactive and 19.8 µM (active)”.

Consider `C=CC[C@]1(O)CC[C@H]2[C@@H]3CCC4=CC(=O)CCC4=C3C=C[C@@]21C`, for which the Potency entry in [1], in experiment [2], in experiment [4] and in experiment [7] was “inactive” each time. For the same compound, the compound was called inactive in [3] and in experiment [11]. The Potency in experiment [6] was 2.98 µM (active); in [8] it was 23.9 µM (active); in [9] it was 33.5 µM (active).

For the compound `O=[N+]([O-])c1cc(C(F)(F)F)cc([N+](=O)[O-])c1Cl`, the Potency result in experiment [1], in experiment [2], in experiment [4], in experiment [5], in experiment [6] and in [7] was “inactive” in each case. Moreover, the Potency entry in [14], in experiment [9], in [15] and in [12] was “inactive” each time. For the same compound, the result in experiment [3] and in experiment [11] was inactive.

`[CH3][Sn]([CH3])([Cl])[Cl]`: the Potency result in experiment [1], in experiment [2], in [4], in experiment [7], in [8] and in [9] was “inactive” in each case. The outcome in experiment [3] and in [10] was inactive. In addition, the Potency in experiment [6] was 4.93 µM (active) and 6.86 µM (active); in experiment [15], 55.4 µM (active) and 48.6 µM (active).

For the compound `c1cc2ccc3cccc4ccc(c1)c2c34`, the compound was called inactive in [3], in experiment [11], in experiment [16] and in [17]. For the same compound, the Potency entry in [5], in experiment [6], in experiment [9], in [15], in [12] and in [18] was “inactive” throughout. In addition, the Potency result in [19] was “inactive”. The Potency in [8] was 36.3 µM (active).

For the compound `O=[N+]([O-])C(Br)(CO)CO`, the compound was classed as inactive in experiment [3] and in [10]. For the same compound, the Potency in [5] was 43.3 µM (active); in experiment [6], 48.6 µM (active). For the same compound, the Potency result in [7] is “inactive”.

Take `C=CC(=O)NCNC(=O)C=C`: the Potency result in [1], in experiment [4], in [5], in experiment [7], in [9] and in [12] was “inactive” each time. In addition, the Potency result in [18] and in experiment [19] was “inactive” each time. Also, the call in experiment [3], in experiment [11], in experiment [16] and in [20] was inactive. For the same compound, the Potency in experiment [14] is 4.35 µM (active).

On to `COc1c(C(C)(C)C)cc([N+](=O)[O-])c(C)c1[N+](=O)[O-]`, for which the Potency entry in [1], in [2], in experiment [6], in experiment [7], in [8] and in experiment [9] was “inactive” in each case. The Potency entry in [15] and in experiment [12] was “inactive” throughout. Further, the call in experiment [3] and in experiment [10] was inactive.

For the compound `Cc1ccc(-c2c(Cl)nc(C#N)n2S(=O)(=O)N(C)C)cc1`, the Potency entry in [2], in experiment [7], in [9] and in [15] was “inactive” each time. In addition, the compound was called inactive in experiment [3] and in [10]. Moreover, the Potency in [6] was 21.7 µM (active); in experiment [12], 68.5 µM (active).

In the case of `C#CCOC(C(=O)OCCN(C)C)(c1ccccc1)c1ccccc1`, the Potency entry in experiment [1], in experiment [2], in experiment [4], in [6], in [7] and in experiment [8] was “inactive” throughout. Moreover, the Potency entry in experiment [9], in experiment [15] and in [12] was “inactive” in each case. Also, the call in experiment [3], in experiment [10] and in experiment [11] was inactive.
